This is a sample that favours compounds with a hit; in the whole collection about 2.2% have one here.
MITF TRPM1 inh: inhibitors of MITF-dependent TRPM1 promoter reporter, primary screen, cell-based, SK-MEL-5, single point, luciferase. SK-MEL-5 TRPM1 promoter luciferase, 24 h. inhibition, % at 12.5 µM. 0.83% of 330,000 active;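 active = mean inhibition across replicates of 60% or more, whatever share of single replicates reaches that level; inconclusive = some that reach 60%, reason not given; inactive = mean inhibition across replicates below 60%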
EWS-Fli block: EWS/Fli-driven NR0B1 reporter inhibitors, primary screen, A673 cells, NR0B1 luciferase, luminescence, MLPCN library. viability-normalised. AID 651661, 2012. inhibition, % at 12.6 µM. 0.67% of 350,000 active;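 active = mean inhibition of at least 50% after viability correction, with every replicate also passing that limit; inconclusive = mean reaches 50% but only one of two replicates passes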;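 also: firefly luciferase signal divided by Alamar Blue viability fluorescence both relative to DMSO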
EBV LMP1 NFkB: EBV LMP1-driven NF-kappaB luciferase reporter inhibitors, primary screen, cell-based, luminescence, single point; 0.69% of 350,000 active; AID 504558, 2011; inhibition, % at 12.5 µM; LMP1-induced NF-kappaB luciferase reporter cells; in the data active = inhibition above about 41%; inconclusive = no clear call, values can overlap the other calls;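 also: 0% = neutral control wells and 100% = reference inhibitor control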
LGR2 antag: inhibitors of bursicon-induced LGR2 CRE-luciferase signal, primary screen, cell-based, HEK293, CRE-luciferase reporter, bursicon stimulation; inhibition, % at 9.99 µM; AID 720647, 2013; 0.35% of 380,000 active; Drosophila bursicon receptor LGR2 (rickets); bursicon-stimulated, 4 h;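 active = drop in luminescence signal, shown as inhibition above about 50% in the replicate tests, limit read from the data, passing the limit was not always enough; inconclusive = probably only some replicates passing the limit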;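 also: agonist challenge used bursicon conditioned medium at about half maximal strength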
PAX8 inh HTS: inhibitors of PAX8-driven TPO luciferase reporter, primary screen, RMG-I cells, single concentration; SteadyGlo, 24 h; inhibition, % at 12.6 µM; 1.2% of 360,000 active;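 active = mean replicate inhibition at least 60% with every replicate also reaching 60%; inconclusive = only one of the two criteria is met; inactive = mean below 60% and not all replicates reaching 60%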;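 also: luciferase light reporting Pax8 driven TPO promoter activity; plate controls were median of neutral control wells for no effect and mitoxantrone controls for full effect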
Shn3 inh set2: reduction of Shn3 3'UTR firefly luciferase signal, primary screen, Schnurri-3 inhibitor project, cell-based, Clone20 osteoblasts, set 2; Clone20 osteoblast Shn3 3'UTR firefly luciferase, 24 h; inhibition, % at 12.5 µM; 0.52% of 360,000 active; AID 588674, 2011;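 active = mean inhibition of at least 75% with every replicate also reaching 75%; inconclusive = mean inhibition at least 75% but some replicate below; inactive = mean inhibition below 75%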;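 also: 0% = median of neutral control wells and 100% = pilot-screen positive control compound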
The depositor's hits bear a star; ? = inconclusive; . = no result shown.

SMILES | MITF TRPM1 inh | EWS-Fli block | EBV LMP1 NFkB | LGR2 antag | PAX8 inh HTS | Shn3 inh set2
COc1cccc2c1C(=O)c1c(O)c3c(c(O)c1C2=O)CC(O)(C(=O)CO)CC3OC1CC(N(C)C)C(O)C(C)O1 (configuration not stated) | 69* | 64* | 87* | . | 112* | 97*
C[C@@H]1CN([C@H](C)CO)S(=O)(=O)c2ccc(-c3ccccc3)cc2O[C@H]1CN(C)Cc1ccccn1 | . | 73* | . | 6 | . | .
Cc1ccc(OCC(=O)c2cc(C)n(Cc3cccs3)c2C)c([N+](=O)[O-])n1 | 2 | 53* | 35 | 11 | 13 | 58
Cc1ccc(CNC(=O)CSc2nc3ccsc3c(=O)n2Cc2ccccn2)cc1 | -8 | -18 | -4 | 12 | -27 | -14
CNC[C@@H]1Oc2ncc(C#CC3(O)CCCC3)cc2C(=O)N([C@@H](C)CO)C[C@@H]1C | . | -37 | . | 3 | -2 | .
COc1ccc(S(=O)(=O)N(C)C[C@H]2OCc3ccccc3-c3ccccc3C(=O)N([C@H](C)CO)C[C@@H]2C)cc1 | . | 4 | . | 5 | . | .
CN(C)C(=O)c1cccc(-c2ccccc2[C@H]2[C@H](C#N)N(C(=O)C3CCCC3)[C@H]2CO)c1 | . | 2 | . | 12 | . | .
CCCNC(=O)NC[C@H]1CC[C@@H]2[C@@H](CN2S(=O)(=O)c2ccccc2[N+](=O)[O-])O1 | . | 3 | . | . | . | .
CN(C)C(=O)C[C@H]1C=C[C@@H](NC(=O)NC2CCCCC2)[C@@H](CO)O1 | . | 2 | . | -19 | 2 | .
CC(=O)N[C@H]1CC[C@@H](CCNC(=O)C2CC2)O[C@@H]1CO | . | -3 | . | 7 | 12 | .
COc1cc(/C=C/C=C2/CC/C(=C/C=C/c3ccc(O)c(OC)c3)C2=O)ccc1O | -3 | 6 | 1 | 28 | 3 | 9
CCOC(=O)N1C(=O)[C@@](c2ccc(Cl)cc2)(C(C)C)N1C(=O)OCC | 44 | 10 | -3 | ? | 69* | 8
COc1ccc(CN(C(=O)/C=C/C(=O)c2ccc(OC)cc2O)C(C(=O)NC2CCCCC2)c2ccncc2)cc1 (configuration not stated) | 15 | 17 | -2 | 13 | -9 | -2
C[C@@H]1CCCCO[C@@H](CN(C)CC2CCCCC2)[C@@H](C)CN([C@@H](C)CO)C(=O)c2cc(NC(=O)Nc3ccc(F)cc3)ccc2O1 | . | -3 | . | -1 | -15 | .
Cc1ccccc1S(=O)(=O)N1C[C@H](O)COC[C@@H]2O[C@@H](CC(=O)N3CCC(Cc4ccccc4)CC3)CC[C@H]21 | . | 5 | . | 11 | -29 | .
C[C@@H]1CN([C@H](C)CO)C(=O)c2cc(NC(=O)CCCCCC(=O)Nc3ccccc3N)ccc2O[C@@H](C)CCCCO[C@H]1CN(C)Cc1ccc(Cl)c(Cl)c1 | . | -20 | . | -8 | 80* | .
COc1ccccc1N1CCN(Cc2cc(Br)c(O)c3ncccc23)CC1 | 71* | 31 | 17 | 33 | 100* | 70
C[C@H](CO)N1C[C@H](C)[C@H](CN(C)C(=O)Nc2ccc(C(F)(F)F)cc2)OCCCC[C@H](C)Oc2ccc(NC(=O)Cc3ccccc3)cc2C1=O | . | -13 | . | 3 | -3 | .
COc1cc(Cn2c3ccc(NC(=O)NCc4ccc(F)cc4)cc3c(=O)n2C)ccc1F | . | 51* | . | 0 | 36 | 18
N#Cc1c([N+](=O)[O-])cc([N+](=O)[O-])cc1S(=O)(=O)Cc1ccccc1 | 93* | ? | 28 | 7 | 101* | 95*
N#CC1=C(N)N2C(=C(C#N)C1c1ccc(Br)cc1)Nc1ccccc12 (configuration not stated) | . | 19 | . | 49 | 98* | .
O=C(CSc1nnc(-c2ccc(F)cc2)c2ccccc12)Nc1ccccc1 | -17 | 63* | -13 | 7 | -12 | 10
CCC(=O)N[C@H]1C=C[C@H](CC(=O)NCC2CCCCC2)O[C@@H]1CO | . | -1 | . | -1 | -17 | .
COc1cccc(CN2[C@H](CO)[C@@H](c3ccccc3)C23CN(Cc2ccccc2OC)C3)c1 | . | 0 | . | 4 | 26 | .
O=C(Nc1ccc([N+](=O)[O-])cc1Cl)c1cccc([N+](=O)[O-])c1 | . | -44 | -6 | -10 | -46 | -25
SMILES | MITF TRPM1 inh | EWS-Fli block | EBV LMP1 NFkB | LGR2 antag | PAX8 inh HTS | Shn3 inh set2
N#C[C@H]1[C@@H](c2ccccc2-c2ccc(F)cc2)[C@@H](CO)N1c1ncc(-c2ccccc2)s1 | . | 1 | . | 14 | 8 | .
CCOc1cc(CNc2ccc3c(c2)OCCO3)cc(Br)c1OC | 62* | . | 32 | . | . | 51
O=C(O)CC(NC(=O)C1c2ccccc2Oc2ccccc21)c1ccc(OC2CCCC2)cc1 (configuration not stated) | 9 | 2 | 3 | -14 | 121* | 25
COc1ccc(-c2ccc3c(c2)[C@H]2[C@H](CCN2S(=O)(=O)c2ccc(OC)cc2)[C@H](CO)N3)cc1 | . | -4 | . | 16 | 59 | .
CCCN(CCC)c1nc(-c2ccccn2)nc2ccccc12 | 44 | 41 | 37 | 15 | 60 | 76
COc1ccc(C#Cc2ccc3c(c2)c(=O)c2ccccc2n3C)cc1 | 4 | 40 | -10 | -18 | -11 | -3
Cc1cc(/C=c2/sc3nc4ccccc4n3c2=O)c(C)n1-c1ccccn1 | 86* | . | 56* | . | . | 91*
CC(C)NC(=O)N(C)C[C@@H]1OCCCC[C@@H](C)Oc2ccc(NC(=O)Nc3ccc(C(F)(F)F)cc3)cc2C(=O)N([C@@H](C)CO)C[C@@H]1C | . | -5 | . | 15 | 3 | .
CCN1[C@@H]2c3ccc(/C=C/c4ccccc4)c(=O)n3C[C@H]1[C@H](CO)[C@H]2C(=O)N1CCOCC1 | . | -4 | . | 5 | -6 | .
C[C@H](CO)N1C[C@H](C)[C@H](CN(C)C(=O)NC2CCCCC2)Oc2cc(C#Cc3ccc(F)cc3)ccc2S1(=O)=O | . | 6 | . | 28 | 91* | .
COc1cc(OC)cc(-c2cc3ccccc3c(=O)o2)c1 | -40 | -56 | -31 | -60 | -90 | -37
O=C(Nc1ncc([N+](=O)[O-])s1)c1ccc2c(c1)OCO2 | 65* | 49 | 55* | 91* | 75* | 30
Cc1cc(C)cc(N2C(=O)CC(Sc3nnnn3-c3ccccc3)C2=O)c1 (configuration not stated) | 11 | 22 | 3 | 15 | . | 88*
C[C@H]1CN([C@@H](C)CO)S(=O)(=O)c2ccc(/C=C/c3ccccc3)cc2O[C@@H]1CN(C)C(=O)Nc1cccc(F)c1 | . | 21 | . | -10 | 62* | .
C[C@@H]1CN([C@@H](C)CO)C(=O)c2cccc(NC(=O)CCCCCC(=O)Nc3ccccc3N)c2O[C@H]1CN(C)CC1CCCCC1 | . | 4 | . | -6 | 35 | .
N#Cc1cccc(-c2ccc3c(c2)[C@@H]2[C@@H](CCN2C(=O)C2CCCCC2)[C@@H](CO)N3)c1 | . | 13 | . | 27 | 75* | .
C[C@@H]1CN([C@H](C)CO)C(=O)c2cc(/C=C/c3ccccc3)cnc2O[C@@H]1CN(C)C(=O)C1CC1 | . | -14 | . | -9 | 74* | .
